Experimental data taken from PubChem BioAssay.
For some of these results: Entries with a potency or affinity are not part of this list. Calls of active or inactive are those of the source.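 Rule for the calls, unless noted: active = primary screen inhibitor hit that blocks the TRPC4 channel at some tested dose, yielding a dose curve; inactive = the rest.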

What was measured:
[1] = system: TRPC4 beta (transient receptor potential cation channel C4), mouse; assay: TRPC4 cation channel opening, retest – cell-based, Fluo4 calcium, HEK293 TRPC4beta/mu-opioid, duplicates, 10 µM, confirmation (AID 2426;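 active = fluorescence ratio normalized to control raised more than 50% in primary screen plus both repeat runs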;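 for activation: percent rise of integrated ratio over buffer wells lacking compound which define 0%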); conditions: Fluo4 calcium fluorescence, at 10 µM; hits give high values
[2] = system: transient receptor potential cation channel C4 beta (TRPC4), mouse; assay: TRPC4 cation channel opening, second retest – cell-based, second round, Fluo4, HEK293 TRPC4beta/mu-opioid, 1 µM, confirmation (AID 2461;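 active = primary screen active and over 50% activation in each of two duplicate runs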;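 for activation: 0% = wells without test compound as baseline of integrated fluorescence ratio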); conditions: Fluo4 calcium fluorescence, at 1 µM; hits give high values
[3] = system: TRPC4 (transient receptor potential cation channel C4 beta), mouse; assay: potentiation of DAMGO EC20 TRPC4 response – cell-based, second round, Fluo-4, HEK293 TRPC4beta/mu-opioid, 1 µM, confirmation (AID 2554;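 active = primary screen hit whose fluorescence ratio, in both repeats, exceeds the weak agonist control mean by 3 SD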); conditions: DAMGO EC20, Fluo-4 calcium flux, at 1 µM; hits give high values
[4] = system: TRPC4 beta (transient receptor potential cation channel C4), mouse; assay: potentiation of DAMGO EC20 TRPC4 response – cell-based, Fluo-4, HEK293 TRPC4beta/mu-opioid, confirmation (AID 2555;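 active = primary screen hit whose calcium fluorescence ratio, in both repeats, exceeds the weak agonist control mean by 3 SD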); conditions: DAMGO EC20, Fluo-4 calcium flux, at 10 µM; hits give high values
[5] = target: Short transient receptor potential channel 4 (Mus musculus) (UniProt Q9QUQ5); assay: blockers of DAMGO-evoked TRPC4 calcium flux – cell-based, Fluo4, HEK293 TRPC4beta/mu-opioid, confirmation (AID 2636;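 active = calcium signal cut by more than 3 SD below the full-agonist control yet still positive, in both repeats and the earlier primary screen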); conditions: at 10 µM; hits give high values
Chain of Short transient receptor potential channel 4 (Mus musculus) (Q9QUQ5 whole entry, looked up): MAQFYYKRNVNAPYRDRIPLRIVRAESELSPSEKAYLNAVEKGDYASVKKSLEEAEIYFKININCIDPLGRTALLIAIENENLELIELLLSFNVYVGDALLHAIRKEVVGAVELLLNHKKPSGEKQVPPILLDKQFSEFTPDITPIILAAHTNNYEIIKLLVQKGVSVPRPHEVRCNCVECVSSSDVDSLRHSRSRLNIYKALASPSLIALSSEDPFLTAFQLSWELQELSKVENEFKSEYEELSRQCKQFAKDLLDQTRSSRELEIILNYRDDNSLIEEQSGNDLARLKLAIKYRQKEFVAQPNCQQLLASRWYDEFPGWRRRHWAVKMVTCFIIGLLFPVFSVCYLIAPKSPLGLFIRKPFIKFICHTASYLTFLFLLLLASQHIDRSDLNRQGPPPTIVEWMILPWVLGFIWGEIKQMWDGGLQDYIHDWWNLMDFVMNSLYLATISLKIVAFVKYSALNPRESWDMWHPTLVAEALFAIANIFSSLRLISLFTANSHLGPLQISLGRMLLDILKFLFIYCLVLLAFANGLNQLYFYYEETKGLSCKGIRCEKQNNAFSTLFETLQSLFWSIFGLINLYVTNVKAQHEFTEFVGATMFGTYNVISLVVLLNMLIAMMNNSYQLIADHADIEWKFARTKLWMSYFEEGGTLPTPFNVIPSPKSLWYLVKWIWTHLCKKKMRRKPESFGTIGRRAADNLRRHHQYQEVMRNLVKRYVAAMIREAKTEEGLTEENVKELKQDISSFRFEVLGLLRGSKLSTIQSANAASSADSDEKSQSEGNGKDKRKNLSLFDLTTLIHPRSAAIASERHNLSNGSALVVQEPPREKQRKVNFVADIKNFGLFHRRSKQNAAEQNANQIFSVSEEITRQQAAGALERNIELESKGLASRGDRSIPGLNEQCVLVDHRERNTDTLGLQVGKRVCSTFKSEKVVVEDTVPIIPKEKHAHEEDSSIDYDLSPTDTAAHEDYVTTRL

[6] = target: Short transient receptor potential channel 4 (Mus musculus) (UniProt Q9QUQ5); assay: blockers of DAMGO-evoked TRPC4 calcium flux – cell-based, second round, Fluo4, HEK293 TRPC4beta/mu-opioid, 1 µM, confirmation (AID 2637;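 active = calcium signal ratio cut to more than 3 SD under the fully stimulated control mean yet still positive, in both repeats and the primary screen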); conditions: at 1 µM; hits give high values
[7] = target: Short transient receptor potential channel 4 (Mus musculus) (UniProt Q9QUQ5); assay: potentiation of DAMGO-evoked TRPC4 calcium signal – cell-based, HEK293 TRPC4/mu-opioid, Fluo-4 calcium, EC20 DAMGO, dose response (AID 434941;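 active = earlier screen potentiator hit that boosts the TRPC4 ion channel at some dose, with a dose response; inactive = no potentiation, no dose response, or not a prior hit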;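 note: calcium entry triggered by an EC20 dose of DAMGO at the co-expressed mu-opioid receptor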)
[8] = target: Short transient receptor potential channel 4 (Mus musculus) (UniProt Q9QUQ5); assay: block of DAMGO-driven TRPC4 calcium entry – cell-based, HEK293 TRPC4/mu-opioid, Fluo-4 calcium, dose response (AID 434942)
[9] = target: Short transient receptor potential channel 6 (Mus musculus) (UniProt Q61143); assay: TRPC6 blockade by TRPC4 inhibitor hits – cell-based, HEK293, membrane potential dye, duplicate, selectivity assay for TRPC4 inhibitor project, confirmation (AID 434948;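 active = active in primary screen and both duplicates, each dropping signal beyond three positive-control SD with fluorescence still positive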); conditions: HEK293 TRPC6, membrane potential dye fluorescence, at 10 µM, stimulated with maximal-effect acetylcholine; hits give high values
Chain of Short transient receptor potential channel 6 (Mus musculus) (Q61143 whole entry, looked up): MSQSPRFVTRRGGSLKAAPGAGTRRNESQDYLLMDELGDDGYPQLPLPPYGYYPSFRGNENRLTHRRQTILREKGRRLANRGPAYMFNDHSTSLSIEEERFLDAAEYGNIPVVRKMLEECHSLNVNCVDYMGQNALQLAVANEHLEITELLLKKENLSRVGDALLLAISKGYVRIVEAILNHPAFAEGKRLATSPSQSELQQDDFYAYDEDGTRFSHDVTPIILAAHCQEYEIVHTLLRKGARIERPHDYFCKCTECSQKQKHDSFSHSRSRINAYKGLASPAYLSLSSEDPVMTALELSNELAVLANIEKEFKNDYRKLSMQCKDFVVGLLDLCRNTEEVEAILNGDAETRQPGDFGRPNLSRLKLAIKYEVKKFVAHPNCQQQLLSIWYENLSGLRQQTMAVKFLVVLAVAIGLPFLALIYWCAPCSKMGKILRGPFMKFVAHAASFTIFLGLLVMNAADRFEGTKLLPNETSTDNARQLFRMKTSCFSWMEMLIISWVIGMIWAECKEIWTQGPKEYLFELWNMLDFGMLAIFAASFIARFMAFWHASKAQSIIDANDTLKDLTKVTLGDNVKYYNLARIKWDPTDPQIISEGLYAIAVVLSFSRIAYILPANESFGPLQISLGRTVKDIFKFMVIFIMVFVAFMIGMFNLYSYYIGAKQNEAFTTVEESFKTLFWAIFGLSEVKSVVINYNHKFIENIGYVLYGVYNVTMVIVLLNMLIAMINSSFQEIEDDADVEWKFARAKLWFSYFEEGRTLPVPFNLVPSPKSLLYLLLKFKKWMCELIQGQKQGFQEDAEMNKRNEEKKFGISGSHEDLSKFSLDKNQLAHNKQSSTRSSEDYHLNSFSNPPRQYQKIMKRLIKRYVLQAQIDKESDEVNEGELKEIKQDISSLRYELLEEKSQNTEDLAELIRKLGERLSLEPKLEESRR

[10] = target: Short transient receptor potential channel 6 (Mus musculus) (UniProt Q61143); assay: TRPC6 opening by TRPC4 activator hits – cell-based, HEK293, membrane potential dye, duplicate, selectivity assay for TRPC4 activator project, confirmation (AID 434950;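 active = membrane potential signal rise above negative control mean plus 3 SD in both duplicates, also active in the earlier TRPC4 screen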;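 for activation: 0% = buffer only wells and 100% = acetylcholine maximal-effect wells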); conditions: HEK293 TRPC6, membrane potential fluorescence, at 10 µM; activation: hits give high values; outcome: activation
[11] = target: Short transient receptor potential channel 6 (Mus musculus) (UniProt Q61143); assay: positive modulators of mouse TRPC6 channel – HEK293 cells, membrane potential dye, duplicate, selectivity assay for TRPC4 potentiator project, confirmation (AID 434952;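 active = compound raising the membrane signal above positive-control mean plus 3 SD in both repeats, and a primary screen hit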); conditions: HEK293 TRPC6, membrane potential dye fluorescence, at 10 µM, maximal acetylcholine added after compound; hits give high values
[12] = target: Short transient receptor potential channel 4 (Mus musculus) (UniProt Q9QUQ5); assay: calcium flux activators in TRPC4/5HT1a cells, counter-screen for TRPC4 activator project, cell-based, second counter screen, HEK293 TRPC4/5HT1a, Fluo-4 (AID 434977;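 active = calcium signal rise above buffer-control mean plus 5 SD in both duplicates, and also a hit in the primary screen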;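 for activation: plate controls were assay buffer for no effect and maximal serotonin response for full effect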); conditions: Fluo-4 calcium flux, at 10 µM; hits give high values
[13] = serotonin-gated TRPC4 signal block – cell-based, second counter screen, HEK293 TRPC4/5HT1a, Fluo-4, counter-screen for TRPC4 inhibitor project, confirmation (AID 434978;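 active = primary screen active whose calcium signal fell more than 3 SD beyond the full-serotonin control mean in both duplicate plates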;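 note: serotonin given first at submaximal then at maximal dose after compound preincubation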); conditions: Fluo-4 calcium flux, at 10 µM, serotonin added to trigger calcium flux; hits give high values
[14] = system: TRPC4 (mouse), co-expressed with 5HT1a in HEK293; assay: enhancement of serotonin-evoked TRPC4 response – cell-based, second counter screen, HEK293 TRPC4/5HT1a, Fluo-4, counter-screen for TRPC4 potentiator project, confirmation (AID 434979;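 active = signal rise over 3 SD above mean of control wells given weak agonist, in both repeats and first screen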); conditions: Fluo-4 calcium flux, at 10 µM, serotonin added at its EC20 dose; hits give high values
[15] = nonspecific calcium rise without TRPC4 – cell-based, HEK293 mu-opioid receptor line, counter-screen for TRPC4 activator project, confirmation (AID 449723;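 active = hit in primary screen, with calcium signal over 5 SD above buffer well mean in both duplicates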;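 note: counter screen cells carry the mu-opioid receptor alone and lack TRPC4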); conditions: HEK293 mu-opioid cells, Fluo-4 calcium fluorescence, at 10 µM; hits give high values
[16] = nonspecific potentiation of DAMGO calcium response – cell-based, HEK293 mu-opioid receptor line, counter-screen for TRPC4 allosteric potentiator project, confirmation (AID 449724;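 active = calcium signal rise more than 3 SD above the low-dose agonist control mean, in both duplicate plates and the primary screen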); conditions: HEK293 mu-opioid receptor cells, Fluo-4 calcium flux, at 10 µM, compound added before EC20 DAMGO stimulus; hits give high values

Measured: activation

NC(N)=NN=C1CCCCCCCCCCC1
active: [1] 95% | [10] 32.5% | [12] 32.2% | [15] 24.9%
inactive: all other assays above

CCCN(CCC)CCNC(=O)CCC(=O)Nc1ccc2nc(N3CCOCC3)cc(C)c2c1
active: [1] 99% | [2] 67% | [12] 35.6%
inactive: all other assays above

COc1ccc(CN2CCC(n3nccc3NC(=O)CCc3ccccc3)CC2)c(C)c1C
active: [1] 68% | [10] 72%
inactive: all other assays above

CCn1c(N2CCN(C(=S)NCC(C)C)CC2)nc2ccccc21
active: [1] 98% | [10] 39.5% | [12] 27.9%
inactive: all other assays above

COc1ccc(C(CNC(=O)CCOc2ccccc2)N(C)C)cc1 (stereo not drawn)
active: [1] 145% | [2] 77% | [10] 45%
inactive: all other assays above

CCCN(CCC(=O)Nc1cc(OC)cc(OC)c1)CC1CC1
active: [1] 180% | [2] 69% | [10] 49% | [12] 54.9%
inactive: all other assays above

COc1ccccc1/C=C/CN1CCCC(CCC(=O)NCc2ccc(F)c(F)c2)C1 (stereo not drawn)
active: [1] 92% | [2] 79% | [10] 43.5% | [12] 35.2%
inactive: all other assays above

Cn1c(=O)c2c(nc(CN3CCc4ccccc4C3)n2Cc2ccccc2F)n(C)c1=O
active: [1] 221%
inactive: all other assays above

COc1ccc(C(CNCC(O)COc2c(C)ccc(C)c2C)N(C)C)cc1 (stereo not drawn)
active: [10] 79%
inactive: all other assays above

CC12CCCCN1CCCc1c2[nH]c2ccccc12 (stereo not drawn)
active: [10] 35% | [12] 8.77%
inactive: all other assays above

CCN1CCN(c2ccc(S(=O)(=O)N3CCOCC3)cc2NC(=O)c2ccccc2SC)CC1
active: [1] 316% | [2] 110% | [12] 81.4%
inactive: all other assays above

COc1ccc(-n2c3c(cc(C(=O)NNc4ccccc4)c2=O)C(=O)CC(C)(C)C3)cc1
active: [1] 104%
inactive: all other assays above

Cc1ccc(-n2cc(CNC(C)c3cnn(C)c3C)c(-c3ccc(F)cc3)n2)cc1 (stereo not drawn)
active: [1] 195% | [2] 86% | [10] 30.5%
inactive: all other assays above
